Measurements reported in PubChem BioAssay AID590 (National Center for Advancing Translational Sciences (NCATS), 2007).
The campaign covered roughly 59,000 compounds. About 6,500 (11%) were called active. Inconclusive results (about 15%) are left out. The sample holds actives, similar compounds and a random draw of the others, so the mix is not that of the screen. Rule as the data show it: active = max dye-equivalent concentration above about 10 nM; inconclusive = mostly about 1.1 nM to 9.6 nM; inactive = weaker than that.

Test: qHTS Assay for Spectroscopic Profiling in A350 Spectral Region
Conditions: Compound autofluorescence, 340/450 nm, Alexa 350 dye-equivalents; active compounds read high

Max dye-equivalent concentration, inactive:
Cc1cc(Br)ccc1NC(=O)C1CCCO1 (stereo not drawn)
O=C(c1c(Cl)nc2sccn12)N1CCCc2ccccc21
COc1ccc(N2CCN(C(=O)CSc3nnc4ncccn34)CC2)cc1
Cc1cccc2cc(CN(Cc3ccc4c(c3)OCO4)Cc3nnnn3C3CCCC3)c(=O)[nH]c12
O=C(O)Cc1ccc(NC(=O)c2cccs2)cc1
CCN(CC)S(=O)(=O)c1ccc(NC(=O)CN(c2cccc(F)c2)S(C)(=O)=O)cc1
Cc1ccccc1-c1nc(N(C)Cc2ccco2)c2ccccc2n1
CC(=O)NC1=NC(=O)CS1
CC(C)(C)c1csc(NC2=NS(=O)(=O)c3ccccc32)n1
COc1ccc2c(c1)CCc1c(C(=O)N3CCc4ccccc4C3)noc1-2
Cn1c(=O)c2c(nc(CN3CCOCC3)n2Cc2ccccc2)n(C)c1=O
Cc1cc(C(=O)OCC(=O)NCc2ccco2)c(C)n1-c1ccccc1
Cc1cc(C)c2c(c1)c(C)cc1nnc(SCC(=O)NCc3ccco3)n12
CSCCC(NS(=O)(=O)/C=C/c1ccccc1)C(=O)N1CCC(C)CC1 (stereo not drawn)
CCOc1ccc2c(c1)cc(CN(C(=O)CC)C1CCCCC1)c1nnnn12
Cc1nc(SCC(=O)Nc2cc(C)on2)c2c(C)c(C)sc2n1
COc1cc2c(cc1OC)C(c1ccncc1)CC(=O)N2 (stereo not drawn)
Cc1cc(O)ccc1-c1cnc2ccccc2n1
O=C(NCc1ccccn1)Nc1ccc(F)cc1
O=C1CN(C(=O)COC(=O)C2CC(=O)N(Cc3ccco3)C2)c2ccccc2N1 (stereo not drawn)
Cc1noc(C)c1COC(=O)Cn1c(C)nc2ccccc21
O=C(NCCc1ccco1)c1nn(Cc2ccccc2)c(=O)c2ccccc12
Cc1cc(C)c2cc(CN(Cc3cccs3)Cc3nnnn3CC3CCCO3)c(=O)[nH]c2c1 (stereo not drawn)
COc1ccccc1CNC(=O)C1CCN(c2nc3ccccc3o2)CC1
O=C(C1CCCO1)N(Cc1ccccc1)c1ccccc1 (stereo not drawn)
O=C(NCc1cccs1)C1CCN(S(=O)(=O)c2ccc3c(c2)OCCO3)CC1
CCCCn1c(=S)[nH]c2ncccc2c1=O
CCOC(=O)c1c(NC(=O)CSc2nnc(Cc3csc(N)n3)n2C)sc(C)c1C
CC1CN(C2CCCCC2)c2nc3c(c(=O)n(C)c(=O)n3C)n2C1 (stereo not drawn)
CC(=O)Nc1ccc(-c2nn3c(C)nnc3s2)cc1C
N=C(CC(=O)Nc1ccccn1)c1ccccc1
CCn1ccnc1C[C@@H]1COc2ccccc2O1
CCOC(=O)N1CCN(C(=O)c2n[nH]c(=O)c3ccccc23)CC1
CCC(=O)Nc1nc2ccccc2n1Cc1ccccc1C
O=C(CSc1nnc(-c2cnccn2)n1Cc1ccco1)c1ccc(Cl)c(Cl)c1
Clc1ccc(C(c2ccc(Cl)cc2)n2cc[n+](C[C@@H](OCc3ccc(Cl)cc3Cl)c3ccc(Cl)cc3Cl)c2)cc1
Cc1ccc(F)cc1NC(=O)c1cccc(N(C)C)c1
CCCCOc1ccc(C(C)(O)CCN2CCOCC2)cc1 (stereo not drawn)
COc1ccc(CC(=O)Nc2nc3n(n2)C(c2ccccc2)CC(=O)N3)cc1OC (stereo not drawn)
O=C(c1ccccc1)c1cccn1CC(=O)N1CCN(c2ccc(F)cc2)CC1
CC1(C)Cc2ccccc2-c2nnc(-c3cccc(O)c3)n21
O=c1cc(-c2ccc(O)c(O)c2)oc2cccc(O)c12

Max dye-equivalent concentration, active:
COc1cc(C(=O)Nc2oc(-c3ccccc3)c(-c3ccccc3)c2C#N)cc(OC)c1OC 11 nM
O=c1[nH]c(=O)c2nc3ccccc3nc2[nH]1 200 nM
Cc1ccc(C(=O)Nc2nnc(-c3cccs3)s2)cc1C 72 nM
Cn1c(-c2ccco2)nc2cc3ccccc3cc21 1100 nM
Cc1c(C)c2cc3c4c(oc3c(C)c2oc1=O)CCCC4 25 nM
CC(C)Cn1c(CCC(=O)O)ccc1-c1cccs1 410 nM
CCOc1ccc2[nH]c(=O)c(C(c3nnnn3CCOC)N3CCOCC3)cc2c1 (stereo not drawn) 690 nM
O=C(CSc1nnc(-c2cccs2)n1-c1ccccc1)NCc1ccco1 11 nM
Cc1ccc(-n2nc3cc(Cl)c(NC(=O)c4ccco4)cc3n2)cc1 52 nM
COc1ccc2[nH]c(=O)c(CN(CC3CCCO3)C(=O)Nc3ccccc3)cc2c1 (stereo not drawn) 100 nM
O=c1c(-c2cc(F)cc(F)c2)nc2cnc(Oc3ccccc3)nc2n1C[C@H]1CCCO1 15 nM
